Our source for the residual activity values is ChEMBL document CHEMBL2218924, “A broad activity screen in support of a chemogenomic map for kinase signalling research and drug discovery” (Biochem J, 2013).

Molecules are shown by their SMILES.

The first experiment deals with Serine/threonine-protein kinase PAK 6 (Homo sapiens) (UniProt Q9NQU5). As to conditions: at 1 µM.
Chain of Serine/threonine-protein kinase PAK 6 (Homo sapiens) (Q9NQU5 whole entry, looked up): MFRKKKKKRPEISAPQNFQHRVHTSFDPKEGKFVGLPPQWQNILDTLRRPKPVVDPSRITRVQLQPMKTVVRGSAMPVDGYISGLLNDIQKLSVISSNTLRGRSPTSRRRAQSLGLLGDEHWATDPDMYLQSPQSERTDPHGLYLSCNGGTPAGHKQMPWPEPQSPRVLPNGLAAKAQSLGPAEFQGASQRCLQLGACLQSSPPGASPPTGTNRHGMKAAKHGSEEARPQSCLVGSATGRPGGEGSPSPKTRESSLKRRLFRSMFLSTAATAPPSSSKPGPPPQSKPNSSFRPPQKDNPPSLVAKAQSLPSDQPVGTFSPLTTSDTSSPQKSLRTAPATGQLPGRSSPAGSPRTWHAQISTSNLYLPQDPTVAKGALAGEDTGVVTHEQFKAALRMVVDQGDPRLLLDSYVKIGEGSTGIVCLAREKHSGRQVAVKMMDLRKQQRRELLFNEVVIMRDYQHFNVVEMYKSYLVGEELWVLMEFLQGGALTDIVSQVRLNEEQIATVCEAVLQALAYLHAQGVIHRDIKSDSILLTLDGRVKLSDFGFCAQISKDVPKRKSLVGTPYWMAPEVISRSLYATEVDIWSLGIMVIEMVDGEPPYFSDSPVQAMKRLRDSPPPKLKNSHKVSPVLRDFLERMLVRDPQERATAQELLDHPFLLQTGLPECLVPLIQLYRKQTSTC
With `COc1cc2ncnc(Nc3cccc(Cl)c3)c2cc1OC`, the residual activity was determined as 102%.

Regarding `O=C1NC(=O)C(c2cn(CCCO)c3ncccc23)=C1c1cnccn1`, the residual activity was found to be 78%.

As for `CC(C)(C)n1nc(Cc2cccc3ccccc23)c2c(N)ncnc21`, the residual activity stood at 98%.

As to `Nc1ncnc2c1c(-c1ccc(Oc3ccccc3)cc1)cn2C1CCCC1`, the residual activity turned out to be 91%.

As to `O=C(c1ccccc1)c1ccc(N2CCOCC2)cc1O`, the residual activity was 82%.

As to `COc1cc2nccc(Oc3ccc(NC(=O)Nc4cc(C)on4)c(Cl)c3)c2cc1OC`, the residual activity is 104%.

Regarding `O=C1Cc2c([nH]c3ccc([N+](=O)[O-])cc23)-c2ccccc2N1`, the residual activity worked out at 61%.

On to `CC(C)c1nn(-c2c(Cl)cccc2Cl)c2nc(Cc3ccc(OCCO)cc3)[nH]c(=O)c12`, for which the residual activity is 79%.

Turning to `Cn1sc(=O)n(Cc2ccccc2)c1=O`, the residual activity is 96%.

Consider `Nc1ncnc2c1cnn2-c1ccccc1`, for which the residual activity came out at 92%.

On to `O=C(O)/C=C/c1cc(Br)c(Br)c(Br)c1Br`, for which the residual activity amounted to 102%.

Consider `Cn1c2ccccc2c2c3c(c4c5ccccc5n(CCC#N)c4c21)CNC3=O`, for which the residual activity stood at 4%.

With `O=C1NC(=O)c2c1c1c3ccccc3[nH]c1n1cncc21`, the residual activity stood at 98%.

`COc1cc2c(cc1OC)-c1n[nH]c(Nc3cccc(F)c3)c1C2`: the residual activity was determined as 98%.

With `Nc1n[nH]c2nc3ccccc3nc12`, the residual activity came out at 84%.

Regarding `O=c1cc(N2CCNCC2)oc2c(-c3ccccc3)cccc12`, the residual activity stood at 89%.

In the case of `CCCC(=O)Oc1ccc2[nH]c(C(=O)c3cc4ccccc4[nH]3)cc2c1`, the residual activity amounted to 108%.

Turning to `N#Cc1c(NC(=O)c2cccc3ccccc23)sc2c1CCCC2`, the residual activity was determined as 100%.

`COc1cc2nccc(Oc3ccc(NC(=S)NC(=O)c4ccccc4C)cc3)c2cc1OC`: the residual activity was determined as 95%.

As for `Oc1cccc(-c2nc(N3CCOCC3)c3oc4ncccc4c3n2)c1`, the residual activity turned out to be 100%.

As to `NC(=O)Nc1sc(-c2ccc(F)cc2)cc1C(N)=O`, the residual activity amounted to 88%.

`COc1ccc(Cl)cc1NC(=O)Nc1cc(C)nc2ccccc12`: the residual activity is 91%.

`Nc1ncnc2[nH]nc(Nc3ccc(F)cc3)c12`: the residual activity is 102%.

For the compound `O=C(c1cc2cc(O)ccc2[nH]1)c1cc2cc(O)ccc2[nH]1`, the residual activity was found to be 83%.

A further experiment shares this target. As to conditions: at 10 µM.
With `COc1cc2ncnc(Nc3cccc(Cl)c3)c2cc1OC`, the residual activity stood at 87%.

As to `O=C1NC(=O)C(c2cn(CCCO)c3ncccc23)=C1c1cnccn1`, the residual activity was determined as 75%.

Take `O=C(NC(NC(=S)Nc1ccc(F)c([N+](=O)[O-])c1)C(Cl)(Cl)Cl)C(c1ccccc1)c1ccccc1` (centres undefined): the residual activity is 61%.

In the case of `CC(C)(C)n1nc(Cc2cccc3ccccc23)c2c(N)ncnc21`, the residual activity is 79%.

As to `Nc1ncnc2c1c(-c1ccc(Oc3ccccc3)cc1)cn2C1CCCC1`, the residual activity was found to be 63%.

For `O=C(c1ccccc1)c1ccc(N2CCOCC2)cc1O`, the residual activity is 85%.

With `COc1cc2nccc(Oc3ccc(NC(=O)Nc4cc(C)on4)c(Cl)c3)c2cc1OC`, the residual activity turned out to be 54%.

Turning to `O=C1Cc2c([nH]c3ccc([N+](=O)[O-])cc23)-c2ccccc2N1`, the residual activity is 41%.

Regarding `CC(C)c1nn(-c2c(Cl)cccc2Cl)c2nc(Cc3ccc(OCCO)cc3)[nH]c(=O)c12`, the residual activity was found to be 51%.

In the case of `Cn1sc(=O)n(Cc2ccccc2)c1=O`, the residual activity is 94%.

Turning to `Nc1ncnc2c1cnn2-c1ccccc1`, the residual activity amounted to 86%.

For `O=C(O)/C=C/c1cc(Br)c(Br)c(Br)c1Br`, the residual activity came to 76%.

Turning to `O=C1NC(=O)C(c2c[nH]c3ccccc23)=C1c1c[nH]c2ccccc12`, the residual activity was determined as 77%.

For the compound `Cn1c2ccccc2c2c3c(c4c5ccccc5n(CCC#N)c4c21)CNC3=O`, the residual activity came to 2%.

As for `O=C1NC(=O)c2c1c1c3ccccc3[nH]c1n1cncc21`, the residual activity was 73%.

Consider `COc1cc2c(cc1OC)-c1n[nH]c(Nc3cccc(F)c3)c1C2`, for which the residual activity came to 99%.

With `Nc1n[nH]c2nc3ccccc3nc12`, the residual activity was determined as 84%.

On to `O=c1cc(N2CCNCC2)oc2c(-c3ccccc3)cccc12`, for which the residual activity was found to be 82%.

For the compound `CCCC(=O)Oc1ccc2[nH]c(C(=O)c3cc4ccccc4[nH]3)cc2c1`, the residual activity was found to be 75%.

With `O=C1Nc2ccccc2/C1=C\c1c(Cl)[nH]c2ccccc12`, the residual activity was found to be 85%.

With `N#Cc1c(NC(=O)c2cccc3ccccc23)sc2c1CCCC2`, the residual activity stood at 66%.

As for `COc1cc2nccc(Oc3ccc(NC(=S)NC(=O)c4ccccc4C)cc3)c2cc1OC`, the residual activity amounted to 64%.

With `Oc1cccc(-c2nc(N3CCOCC3)c3oc4ncccc4c3n2)c1`, the residual activity amounted to 78%.

In the case of `NC(=O)Nc1sc(-c2ccc(F)cc2)cc1C(N)=O`, the residual activity is 40%.

Regarding `COc1ccc(Cl)cc1NC(=O)Nc1cc(C)nc2ccccc12`, the residual activity stood at 88%.

`O=c1cc(N2CCOCC2)oc2c1ccc1ccccc12`: the residual activity came to 94%.

As for `Nc1ncnc2[nH]nc(Nc3ccc(F)cc3)c12`, the residual activity was 81%.

In the case of `O=C(c1cc2cc(O)ccc2[nH]1)c1cc2cc(O)ccc2[nH]1`, the residual activity came to 52%.

The next experiment deals with PAS domain-containing serine/threonine-protein kinase (Homo sapiens) (UniProt Q96RG2). The note with it: at 10 µM.
Chain of PAS domain-containing serine/threonine-protein kinase (Homo sapiens) (Q96RG2 whole entry, the tested form may be a part): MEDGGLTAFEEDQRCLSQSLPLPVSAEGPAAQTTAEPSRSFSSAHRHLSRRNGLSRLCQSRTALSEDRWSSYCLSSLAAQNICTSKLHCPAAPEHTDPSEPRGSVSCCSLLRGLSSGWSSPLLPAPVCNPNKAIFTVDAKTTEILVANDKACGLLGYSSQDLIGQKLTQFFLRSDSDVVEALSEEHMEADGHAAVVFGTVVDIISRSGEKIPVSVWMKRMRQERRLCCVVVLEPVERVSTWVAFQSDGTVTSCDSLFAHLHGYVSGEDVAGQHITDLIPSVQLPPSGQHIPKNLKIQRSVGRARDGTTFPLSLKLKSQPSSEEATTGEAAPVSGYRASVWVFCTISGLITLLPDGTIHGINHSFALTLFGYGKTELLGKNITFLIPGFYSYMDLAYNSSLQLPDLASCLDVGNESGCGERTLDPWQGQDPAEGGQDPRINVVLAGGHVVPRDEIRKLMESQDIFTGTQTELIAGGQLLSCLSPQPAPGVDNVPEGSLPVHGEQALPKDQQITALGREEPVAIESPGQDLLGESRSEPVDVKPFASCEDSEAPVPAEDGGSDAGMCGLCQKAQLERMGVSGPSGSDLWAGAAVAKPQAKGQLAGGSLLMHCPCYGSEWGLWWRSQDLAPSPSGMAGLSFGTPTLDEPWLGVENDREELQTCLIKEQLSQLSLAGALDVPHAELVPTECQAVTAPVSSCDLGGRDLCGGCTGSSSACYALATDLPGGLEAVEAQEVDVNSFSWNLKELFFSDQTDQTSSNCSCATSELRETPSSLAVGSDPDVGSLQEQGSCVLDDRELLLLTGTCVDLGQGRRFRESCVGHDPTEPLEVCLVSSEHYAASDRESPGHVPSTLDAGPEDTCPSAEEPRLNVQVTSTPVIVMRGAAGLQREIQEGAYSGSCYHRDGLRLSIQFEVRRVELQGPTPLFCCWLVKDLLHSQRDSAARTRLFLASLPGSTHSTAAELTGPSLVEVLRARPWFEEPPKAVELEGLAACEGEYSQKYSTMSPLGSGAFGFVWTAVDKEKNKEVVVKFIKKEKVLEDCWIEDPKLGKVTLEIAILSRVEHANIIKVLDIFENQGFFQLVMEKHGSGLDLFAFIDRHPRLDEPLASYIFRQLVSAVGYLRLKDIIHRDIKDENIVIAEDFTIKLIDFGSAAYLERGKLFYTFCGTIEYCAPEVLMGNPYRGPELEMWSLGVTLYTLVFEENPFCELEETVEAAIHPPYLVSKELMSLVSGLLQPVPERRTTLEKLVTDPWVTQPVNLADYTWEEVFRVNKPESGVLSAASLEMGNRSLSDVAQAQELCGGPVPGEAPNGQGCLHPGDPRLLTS
Take `O=C1NC(=O)C(c2cn(CCCO)c3ncccc23)=C1c1cnccn1`: the residual activity was determined as 89%.

`O=C(NC(NC(=S)Nc1ccc(F)c([N+](=O)[O-])c1)C(Cl)(Cl)Cl)C(c1ccccc1)c1ccccc1` (centres undefined): the residual activity was 75%.

As for `CC(C)(C)n1nc(Cc2cccc3ccccc23)c2c(N)ncnc21`, the residual activity was found to be 71%.

As for `Nc1ncnc2c1c(-c1ccc(Oc3ccccc3)cc1)cn2C1CCCC1`, the residual activity is 43%.

Take `O=C(c1ccccc1)c1ccc(N2CCOCC2)cc1O`: the residual activity came to 78%.

In the case of `COc1cc2nccc(Oc3ccc(NC(=O)Nc4cc(C)on4)c(Cl)c3)c2cc1OC`, the residual activity was 62%.

`Cn1sc(=O)n(Cc2ccccc2)c1=O`: the residual activity was found to be 138%.

As to `COc1ccc2c(c1)c(C1=C(c3c[nH]c4ccccc34)C(=O)NC1=O)cn2CCCN(C)C`, the residual activity was found to be 32%.

Turning to `Nc1ncnc2c1cnn2-c1ccccc1`, the residual activity was determined as 92%.

In the case of `O=C(O)/C=C/c1cc(Br)c(Br)c(Br)c1Br`, the residual activity turned out to be 6%.

Turning to `O=C1NC(=O)C(c2c[nH]c3ccccc23)=C1c1c[nH]c2ccccc12`, the residual activity stood at 39%.

Regarding `Cn1c2ccccc2c2c3c(c4c5ccccc5n(CCC#N)c4c21)CNC3=O`, the residual activity came to 49%.

Regarding `O=C1NC(=O)c2c1c1c3ccccc3[nH]c1n1cncc21`, the residual activity stood at 26%.

As to `O=c1cc(N2CCNCC2)oc2c(-c3ccccc3)cccc12`, the residual activity stood at 51%.

With `CCCC(=O)Oc1ccc2[nH]c(C(=O)c3cc4ccccc4[nH]3)cc2c1`, the residual activity was 84%.

With `O=C1Nc2ccccc2/C1=C\c1c(Cl)[nH]c2ccccc12`, the residual activity was found to be 67%.

`N#Cc1c(NC(=O)c2cccc3ccccc23)sc2c1CCCC2`: the residual activity turned out to be 96%.

For the compound `O=C1Nc2ccc(Cl)cc2/C1=C/c1cc(Cl)c(O)c(Cl)c1`, the residual activity came out at 29%.

With `NC(=O)Nc1sc(-c2ccc(F)cc2)cc1C(N)=O`, the residual activity is 96%.

`COc1ccc(Cl)cc1NC(=O)Nc1cc(C)nc2ccccc12`: the residual activity was 43%.

With `O=c1cc(N2CCOCC2)oc2c1ccc1ccccc12`, the residual activity came to 88%.

As to `Nc1ncnc2[nH]nc(Nc3ccc(F)cc3)c12`, the residual activity was determined as 62%.
